# The supplement of paper PMC11417369
# Over roughly 25,000 sequences, “ln(normalized median fluorescence intensity)” has its median near 6.7; the highest 2% begin near 10. The entries come from a sample that favours the highest values as a whole.
# Tested on: PfHDP1 homeodomain (GST-tagged)
# Experiment: gcPBM binding intensity (ln(normalized median fluorescence intensity)); higher = stronger DNA binding
# How it was run: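 Using an Agilent 4 × 180k array, primer-extended double-stranded 36-bp intergenic genomic probes and negative controls were exposed for 1 h to GST-fused P. falciparum DNA-binding domains expressed in E. coli. Binding was carried out in 1× PBS with 1% milk, 0.2 mg/ml BSA, 0.5% salmon testes DNA and 0.03% Triton X-100, and protein was detected with Alexa488 anti-GST antibody and a 488 nm scan. Binding intensity is the highest Masliner-normalised natural-log median intensity across replicate spots of either probe orientation.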
row,Sequence,gcPBM binding intensity (ln)
1,ATGTGCAAATATTAAAGTACTAAATTTTATTATTTT [XGTACX_site7306],11.3
2,TTGTGCTTGATATCACGGACAAGCTCATATTATATA [XGTACX_site4553],6.03
3,TTATTTACATCAAGTACATGCAGTAAAAAAAAAAAA [TGCATGCA_site351],6.41
4,TTTATATTAATTGATGTGCACTGAAATATTTGTCCA [GTGCAC_site9655],9.08
5,AAATTATTAAGTGATATAATATTCTATAGATGGGGA [CACACA_negctrl_site168],6.76
6,ATTTTACATATTTGCACACATATATTTAAATACATA [CACACA_site4627],10.8
7,AAAAAAATAAATAAATGTACACATATATATATATAT [XGTACX_site4350],9.25
8,AAAAAAAAAAAAAACACACACAAATTTAATATATAT [CACACA_site1695],6.64
9,AAGACAAATTTTACATGTACAAATATATTACATATA [XGTACX_site7060],6.83
10,TGAATAATATACATACGTACATACATATATATAATA [XGTACX_site1302],6.17
11,ATATAGTTGTCATATTGTACACTTTAGGGTTGGTTA [XGTACX_site7339],6.64
12,CATATTTGTATATGCACACATAAATTTTTCCATTTC [CACACA_site3467],10.2
13,CAGTTTACTAATATTGCACACGAATATGAAAAAGAG [CACACA_site8941],9.89
14,ATATATTTTTTGAATACACACATATTATCTGTAATA [CACACA_site4826],6.45
15,ATATACACATATACATGTACAAATATATATACACAT [XGTACX_site2986],6.9
16,GTATGTATATATATATGTACATACTGTTTATCGTTA [XGTACX_site6168],6.4
17,TTCCTTTGTCCTAACTGTACTCAAATTTATTAGTGG [XGTACX_site226],7.04
18,TATGTGCACCCATGTACATGCGGACATATGTTATAT [TGCATGCA_site383],10.6
19,TTTTTTAATATATTATTATAAATATTTTTTATGTGT [GTGCAC_negctrl_site712],6.46
20,TTTTTTTTTTTTTTGTGTACTAATATTATAAATTTT [XGTACX_site4405],6.44
21,AACAATAAATTATTATGTACACATATATTATATATA [XGTACX_site4629],6.47
22,CAGACGCACGTATTTGCACACATTGCCACGTAATTA [CACACA_site3349],10.2
23,TATTAACAAAATTTTTAACACACAAAAAAAAAAAAA [CACACA_site8542],6.18

row,Sequence,gcPBM binding intensity (ln)
1,TTAAGATATGTATATCGTACATGACATTAAAAATTT [XGTACX_site3352],6.02
2,CAAAAGGATATGCACACACACACACGGATATTTATA [CACACA_site7099],10.1
3,AGAATAAATATGCACACATGCATATATTTTTACACT [TGCATGCA_site893],10.3
4,TTTCAATGTGACACGTGTCCGTAAAATTACATAATT [XGTACX_site7073],6.61
5,AATGTATTAAAATTACGTACATATGCACATTTTATA [XGTACX_site5046],8.53
6,AACTCATAGCGGTGTGCACACAAAAAATTAAAAAAA [CACACA_site3033],11
7,TAATTACCATATGGTACACACATATATATATGTATA [CACACA_site3487],7.02
8,TATTGCACAAAATAATTTTATTATACTTTATGTTAG [TGCATGCA_negctrl_site574],10.8
9,TTTTAAAAAAATATAATACACACCAAAAATATGCAC [CACACA_site2131],7.15
10,TTATGTTGTAAATGCACACATACATAAACTCAGTTT [CACACA_site5639],10.5
11,TGTTTGCTTATGTGTTAAATATATATATATATATAT [TGCATGCA_negctrl_site218],9.25
12,AACAAATGTTAAATGTTTAAGGAGAAAATAAAGACA [CACACA_negctrl_site1163],6.75
13,ATTAGTATATTTCTCTGTACTTACATTAAAATATAA [XGTACX_site2217],6.41
14,AAATAATTAGCTATTTGTACATATATACATATTTAT [XGTACX_site4652],6.37
15,AATCTAATTAAAATCACACATATATTCGTCGTAATA [CACACA_site5855],6.05
16,ATAAAATAATCTTATGCACACCAAAAATTTATATAA [CACACA_site8332],10.4
17,CATTATGTCATAAATGCACACATATATATATACATA [CACACA_site8454],9.98
18,TATATTAACAAAATGGTGCAATAATTTCTATATTAT [GTGCAC_site9857],10.5
19,ATATAAAGGTTTATTAGTACACATTAGAATACTTTT [XGTACX_site4492],6.22
20,TTGTATTCATAACAACGTACATATTTTGTAACTAAA [XGTACX_site4029],6.26
21,TTATATGTATATATAGTGCAGAACAAAAGATTATAT [GTGCAC_site9599],7.69
22,AAAAAAAAAAAAAACACACACACACCCATAAATATA [CACACA_site151],6.87
23,TAATTATGCAGACACACACACACACCCAACTAAAAA [CACACA_site2569],7

row,Sequence,gcPBM binding intensity (ln)
1,ATAACATGAACATATGTTACACAAACATACATACAT [XGTACX_negctrl_site365],6.77
2,AAATAAATAATTTAATGTACATATATAATATATATA [XGTACX_site1831],6.81
3,TTTATTTTATCATTTGCACACGCACGCCCACATAAA [CACACA_site353],10.6
4,TATATAATATAATGTAGTACATGTTTTATTTTTTAC [XGTACX_site7735],6.4
5,TATTTTATAATAGGCACACATATAAAAATATATATA [CACACA_site4127],6.57
6,AAAAAAAAAAAACACACACACACACCCAAATATATA [CACACA_site150],6.84
7,AATGTGCACACGCGTACACACAAAAAAAGAAAAAAA [CACACA_site7031],10.2
8,TTTTTTTTTCCGTGTTGTACAAAAAAAAAGATTTTG [XGTACX_site3925],6.21
9,TATTATATTATACATACACACCCATATAATATGTTT [CACACA_site8191],6.85
10,TAAAATAATATTTATGTGCACATATAATTATTAATT,10.7
11,TACATATTGCACAAATAAAAAAGAACAAAAAAAAAA [CACACA_negctrl_site1200],10.9
12,ATATATATATTAAAGGTGCACAAATAAATATATACA [GTGCAC_site9532],9.88
13,ATATTTTATTTAATTACACACAATATTGCAATTTGT [CACACA_site669],8.74
14,AATATTGCACCATTTTGTACATAATATATTCAAATA [XGTACX_site475],10.3
15,ATAGAAATATTATATTGTACGAACAGTTATTAACAA [XGTACX_site2137],6.56
16,AAAAAATTAACGAGTGCACACATATTTAGATAAAAT [CACACA_site8958],10.7
17,ATAAACATGGAAATGTATTAAAAGCAAGTATATAAA [XGTACX_negctrl_site516],6.66
18,TTTTTATATAACCTTCTTAATTCTTTTTTTTTTTTT [XGTACX_negctrl_site591],6.16
19,TTTTTTTTTCTGTATACACACAAAATTTATTTTTTA [CACACA_site2873],6.68
20,AAAAAAAAGAAAGAAAGTACAAATTATAAAATGAAC [XGTACX_site860],6.62
21,GTACATAATTATTATGCACACATATTTTTATGTATT [CACACA_site8132],10.5
22,TATATTGCAAAAAGTACACACATAAATAAATACATA [CACACA_site6589],9.04
23,TATTTGTAAATCGATACACACATATATCTTAATATA [CACACA_site4273],6.28

row,Sequence,gcPBM binding intensity (ln)
1,TAATAAATCCTATATAGTACATATATGCAAGTATGT [XGTACX_site3955],6.97
2,AAAATTAGGTATATATGTACATATATAAATATATAT [XGTACX_site3555],6.8
3,ATTTTATTTAAATACACACACATATATATATTATAT [CACACA_site4607],7.14
4,ATATATATATATAATGCACACATTATAAATTATGTA [CACACA_site5802],10.6
5,TATTTTTATATTTTTGCACACATTCTTTACTCTTCA [CACACA_site2211],10.6
6,TGTGTATTTATAAATACACACCAAATGTTAATATAT [CACACA_site6904],6.9
7,AATATACGAAATTGTGCACACATATATTTATGTATG [CACACA_site1510],10.8
8,ATTTATATTTAATATACACACATTATTTTTTTATAT [CACACA_site574],6.86
9,AATTAATAAAAAAGGTGTACAGTAAATGCAATAATC [XGTACX_site7956],8.08
10,ATAAATAATTATATATGTACACATTATGAATGGATA [XGTACX_site8336],6.74
11,TATATATATTAAAAACGTACAAAATAAGAATTAATT [XGTACX_site5979],6.8
12,TTTTTTTTTTTTTTGTGTACATATAATGCACATTAT [XGTACX_site6505],10.1
13,GAACATTTATTGTGTGTGCACAATTCTTTTTTAACC [GTGCAC_site9697],10.2
14,GTAGACATTATAATGGTGCAAAAAAATTAACAAAAA [GTGCAC_site9891],10.6
15,AATATAATATAATGCACACATAAACAAAAAAAAAAT [CACACA_site1304],10.5
16,ATATATTTTTAATATGCACACAAGAATACATTCACA [CACACA_site914],9.51
17,TTTTTTTTTTTTTGCACACACATATATAAATATATA [CACACA_site3949],9.41
18,ACTAAACTTTTATGTACACACATATAACATTAATTT [CACACA_site5276],6.98
19,CACACGCACGGACACACACACATATAAAATCTATAT [CACACA_site6428],7.73
20,TTTTTTTTTTTATGTGCACACAAAAGATGCTTATAT [CACACA_site2347],10.7
